A selection: hits, their analogues and other compounds. The true share with any hit is near 3.4%.
TEAD-YAP block: TEAD-YAP interaction inhibition. 640,000 compounds, 1.4% hits. inhibition, % at 9.12 µM. HEK-TIYL cells, TEAD-Gal4/YAP UAS-luciferase luminescence; in the data active = inhibition above about 32%
MITF inh: inhibitors of human MITF | AlphaScreen MITF homodimerization, bead proximity signal | inhibition, % at 2.6 µM | O75030 | AID 1259374 | 650,000 compounds, 0.91% hits; in the data active = inhibition above about 50%
FBW7 activator: activators of human E3 ligase FBW7; Q969H0; AlphaScreen FBW7–phospho-cyclin E peptide binding, activator screen; normalized activity (activation), % at 26.1 µM; 650,000 compounds, 0.13% hits; AID 1259310; in the data active = normalized activity above about 1.9%;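 also: purified mutant Fbw7 with reduced substrate affinity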
Target sequence (Q969H0 whole entry, looked up): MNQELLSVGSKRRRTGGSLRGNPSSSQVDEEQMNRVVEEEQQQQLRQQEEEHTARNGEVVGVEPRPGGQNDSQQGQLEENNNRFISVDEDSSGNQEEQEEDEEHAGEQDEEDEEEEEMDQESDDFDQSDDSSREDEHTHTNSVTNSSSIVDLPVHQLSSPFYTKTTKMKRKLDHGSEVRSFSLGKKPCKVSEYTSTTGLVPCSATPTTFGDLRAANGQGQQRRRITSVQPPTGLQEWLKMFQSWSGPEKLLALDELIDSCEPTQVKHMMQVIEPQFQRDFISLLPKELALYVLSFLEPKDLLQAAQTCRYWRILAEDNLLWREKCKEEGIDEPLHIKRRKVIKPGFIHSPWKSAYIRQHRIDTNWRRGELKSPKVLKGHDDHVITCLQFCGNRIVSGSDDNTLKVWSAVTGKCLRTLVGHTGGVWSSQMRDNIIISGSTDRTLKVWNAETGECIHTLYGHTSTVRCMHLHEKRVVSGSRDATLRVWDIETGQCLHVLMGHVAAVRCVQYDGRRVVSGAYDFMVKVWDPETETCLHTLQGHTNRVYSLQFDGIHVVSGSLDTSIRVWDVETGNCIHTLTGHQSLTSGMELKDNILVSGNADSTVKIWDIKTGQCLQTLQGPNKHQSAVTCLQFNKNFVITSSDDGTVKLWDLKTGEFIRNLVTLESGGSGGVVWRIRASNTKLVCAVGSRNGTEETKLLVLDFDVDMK
GPR151 activ: human GPR151 activation. PathHunter beta-arrestin GPR151 cells, luminescence. activation, % at 11.2 µM. 650,000 compounds, 1% hits. AID 1508602; in the data active = activation above about 4.9%
Numbers stand for hits.

`O=C1Nc2ccccc2/C1=C/c1cc2c(cc1[N+](=O)[O-])OCO2` gave TEAD-YAP block inactive, MITF inh inactive, FBW7 activator inactive and GPR151 activ inactive.
Screening CC(=NCCN1CCN(C(=O)Nc2ccc(Cl)c(Cl)c2)CC1)c1c(-c2ccccc2)[nH]n(-c2nc3ccccc3s2)c1=O returned TEAD-YAP block inactive, MITF inh inactive, FBW7 activator inactive and GPR151 activ inactive.
`CC(C)n1cc(-c2ccc3ccccc3n2)cn1` gave TEAD-YAP block 82.3, MITF inh inactive, FBW7 activator inactive and GPR151 activ inactive.
COC(=O)c1cc(NC(=O)C23CCC(C)(C(=O)C2=O)C3(C)C)cc(C(=O)OC)c1 (centres undefined) was read as TEAD-YAP block inactive, MITF inh 58.9, FBW7 activator inactive and GPR151 activ inactive.
CNC(=O)c1ccccc1Nc1cc(Nc2ccc(OC3CCN(C)CC3)cc2OC)ncc1C(F)(F)F was read as TEAD-YAP block 74, MITF inh inactive, FBW7 activator inactive and GPR151 activ inactive.
Screening O=C(Nc1cccc(Br)c1)c1c(O)c2cccc3c2n(c1=O)CCC3 returned TEAD-YAP block inactive, MITF inh inactive, FBW7 activator inactive and GPR151 activ inactive.
Screening COc1cccc(C2=NN3C(C2)c2cccc(OC)c2OC3c2cccc(OC)c2)c1 (centres undefined) returned TEAD-YAP block 38, MITF inh inactive, FBW7 activator inactive and GPR151 activ inactive.
Screening COc1ccc(OC)c(Nc2ncnc3c2cnn3-c2cccc(C)c2)c1 returned TEAD-YAP block 42, MITF inh inactive, FBW7 activator inactive and GPR151 activ inactive.
Screening CCCCOC(=O)c1ccc(NC(=O)CN2C(=O)c3ccccc3C2=O)cc1 returned TEAD-YAP block inactive, MITF inh inactive, FBW7 activator inactive and GPR151 activ inactive.
`COC(=O)C1=C(C)Nc2[nH]c(=O)[nH]c(=O)c2C1c1ccc(Cl)cc1` (centres undefined) gave TEAD-YAP block inactive, MITF inh inactive, FBW7 activator inactive and GPR151 activ inactive.
`COc1cccc(/C=N/NC(=O)c2nnn(-c3nonc3N)c2C)c1O` gave TEAD-YAP block 75, MITF inh inactive, FBW7 activator inactive and GPR151 activ inactive.
Screening Cc1[nH]c2c(C(=O)NCC3Cc4c(F)ccc(-c5ncccn5)c4O3)cccc2c1C (centres undefined) returned TEAD-YAP block 32, MITF inh inactive, FBW7 activator inactive and GPR151 activ inactive.
Screening COc1ccc(CCn2cnc3sc4c(c3c2=N)CCCC4)cc1OC returned TEAD-YAP block 39, MITF inh inactive, FBW7 activator inactive and GPR151 activ inactive.
Screening CCOc1ccc(N(/C=C2\Sc3ccccc3C2=O)C(=O)c2cccc(Cl)c2)cc1 returned TEAD-YAP block 45, MITF inh inactive, FBW7 activator inactive and GPR151 activ inactive.
Screening CNc1nc(C)nc(-c2ccccc2OC(C)=O)n1 returned TEAD-YAP block inactive, MITF inh inactive, FBW7 activator inactive and GPR151 activ inactive.
`CNC(=O)c1ccccc1Nc1cc(Nc2ccc(N3CCOCC3)cc2OC)ncc1C` gave TEAD-YAP block 44, MITF inh inactive, FBW7 activator inactive and GPR151 activ inactive.
CC1=C(C(=O)OCc2ccc3c(c2)OCO3)C(c2ccccc2OC(C)C)NC(=O)N1 (centres undefined) was read as TEAD-YAP block inactive, MITF inh inactive, FBW7 activator inactive and GPR151 activ inactive.
Nc1ccc(-c2ccc(-c3ccc(N)cc3)cc2)cc1 was read as TEAD-YAP block 74, MITF inh inactive, FBW7 activator 43 and GPR151 activ inactive.
O=C1OC(c2ccc(Cl)cc2)=N/C1=C/c1ccccc1OC(=O)c1ccc(Br)cc1 was read as TEAD-YAP block inactive, MITF inh inactive, FBW7 activator inactive and GPR151 activ inactive.
CC(=O)Nc1cc(-c2nc3ccccc3s2)ccc1C was read as TEAD-YAP block inactive, MITF inh inactive, FBW7 activator inactive and GPR151 activ inactive.
CCCN(CCC)Cc1c(C(=O)N/N=C/c2ccc(O)cc2O)nnn1-c1nonc1N was read as TEAD-YAP block 71, MITF inh inactive, FBW7 activator inactive and GPR151 activ inactive.
Screening CCC(C)n1c(SCC(=O)c2ccc(Cl)cc2)nc2ccsc2c1=O (centres undefined) returned TEAD-YAP block inactive, MITF inh inactive, FBW7 activator inactive and GPR151 activ inactive.
`CCCNC(=O)c1cc(-c2cccc(O)c2)on1` gave TEAD-YAP block 53, MITF inh inactive, FBW7 activator inactive and GPR151 activ inactive.
For N#Cc1c(NC(=O)c2ccc([N+](=O)[O-])cc2[N+](=O)[O-])sc2c1CCCC2 the results were TEAD-YAP block inactive, MITF inh inactive, FBW7 activator inactive and GPR151 activ inactive.
Cc1ccc(NC(=O)O/N=C\c2ccc(N(C)C)cc2)cc1 was read as TEAD-YAP block 34, MITF inh inactive, FBW7 activator inactive and GPR151 activ inactive.
`COc1ccccc1/C=N/NC(=S)NCc1ccccc1` gave TEAD-YAP block inactive, MITF inh inactive, FBW7 activator inactive and GPR151 activ inactive.
For Cc1ccc(Nc2c(-c3ccc(C)cc3)c(=O)c2=O)cc1 the results were TEAD-YAP block inactive, MITF inh inactive, FBW7 activator inactive and GPR151 activ inactive.
For COc1ccc(NC(=O)C2CC(=O)N(C)C(=Nc3ccccc3)S2)cc1 (centres undefined) the results were TEAD-YAP block inactive, MITF inh inactive, FBW7 activator inactive and GPR151 activ inactive.
O=C(N/N=C/c1cc(Cl)ccc1O)c1ccc(F)cc1 was read as TEAD-YAP block 66.6, MITF inh inactive, FBW7 activator inactive and GPR151 activ inactive.
O=C(Cn1cnc2ccccc2c1=O)NCC(=O)N1CCN(c2ccc(F)cc2)CC1 was read as TEAD-YAP block inactive, MITF inh inactive, FBW7 activator inactive and GPR151 activ inactive.
O=C(c1cc(-c2ccncc2)nc2ccc(Cl)cc12)N1CCN(c2ccccn2)CC1 was read as TEAD-YAP block 40, MITF inh inactive, FBW7 activator inactive and GPR151 activ inactive.
`CCCNC(=O)c1ccc2c(c1)N(Cc1cccc(C)c1)C(=O)CS2` gave TEAD-YAP block inactive, MITF inh inactive, FBW7 activator inactive and GPR151 activ inactive.
For O=C(O)c1ccc([C@@H]2Nc3c(F)cccc3[C@@H]3C=CC[C@@H]32)cc1 the results were TEAD-YAP block inactive, MITF inh 70, FBW7 activator inactive and GPR151 activ inactive.
Cc1ccc(OCC(=O)N/N=C/c2cc3c(cc2[N+](=O)[O-])OCO3)cc1C was read as TEAD-YAP block inactive, MITF inh inactive, FBW7 activator inactive and GPR151 activ inactive.
Screening COc1cc(Nc2nc(Nc3ccccc3)nc3c2ncn3Cc2ccc(C(F)(F)F)cc2)cc(OC)c1OC returned TEAD-YAP block inactive, MITF inh inactive, FBW7 activator inactive and GPR151 activ inactive.
`COC(=O)c1c(NC(=S)N2CCN(C(=O)C3CCCO3)CC2)sc2c1CCC2` (centres undefined) gave TEAD-YAP block inactive, MITF inh inactive, FBW7 activator inactive and GPR151 activ inactive.
`CCOC(=O)c1sc2ncn(CC(=O)N3CCCCC3C)c(=O)c2c1C` (centres undefined) gave TEAD-YAP block inactive, MITF inh inactive, FBW7 activator inactive and GPR151 activ inactive.
CCc1nnc(NC(=O)c2ccc(OC)cc2)s1 was read as TEAD-YAP block 40, MITF inh inactive, FBW7 activator inactive and GPR151 activ inactive.
Oc1ccc(-c2cnc3c(Nc4ccc5[nH]ccc5c4)nccn23)cc1 was read as TEAD-YAP block 68.7, MITF inh inactive, FBW7 activator inactive and GPR151 activ inactive.
Cc1ccc(NC(=O)Cn2ncc3c2-c2cc(C)ccc2OC3)nc1 was read as TEAD-YAP block 34.7, MITF inh inactive, FBW7 activator inactive and GPR151 activ inactive.

High-throughput results (PubChem)
